Measurements taken from PubChem BioAssay (Tox21).
Values joined by “and” are separate entries in the source; they are usually repeats but may differ in a detail not shown here. Equal values may be shown once. Results filed as inconclusive are left out. Active and inactive are the calls of the source. Unless noted, calls come from the whole dose curve; as a rule, active = well fitted curve in the direction sought with a large enough effect in the repeat runs; inconclusive = weak or mixed curves; inactive = no such curve, though single readings can be large; an effect the other way counts as inactive or inconclusive.

Legend:
[1] = qHTS assay to identify small molecule antagonists of the peroxisome proliferator-activated receptor delta (PPARd) signaling pathway - cell viability counter screen (AID 743213); settings: PPARd-bla HEK293H viability, CellTiter-Glo luminescence, 17 h; series mostly up to 62 µM; note: nearly all actives have a fitted effect of over 50% in size; note: potency is the fitted concentration of half-maximal effect
Method in brief: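 Agonist-stimulated (L165041, 300 nM final) HEK293H PPARd UAS-bla cells are exposed to compounds for 17 h at 37 C, and ATP-based luminescence (CellTiter-Glo) from the same wells reports cytotoxicity.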

[2] = target: Peroxisome proliferator-activated receptor delta (Homo sapiens) (UniProt Q03181); test: qHTS assay to identify small molecule antagonists of the peroxisome proliferator-activated receptor delta (PPARd) signaling pathway (AID 743215; active = well fitted inhibition curve with a large enough effect in the signal ratio in the repeat runs, not every such curve was filed as active; the % refers to the signal ratio; note: potency is the fitted concentration of half-maximal effect); settings: HEK293H PPARd-UAS-bla, beta-lactamase FRET ratio, antagonist, 17 h; series mostly up to 62 µM
Method in brief: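 With L165041 present at 300 nM final, compounds were incubated 17 h at 37 C on PPARd UAS-bla HEK293H cells. A FRET-based beta-lactamase substrate was then applied for 2 h at room temperature and fluorescence intensity recorded.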

[3] = target: Bile acid receptor (Homo sapiens) (UniProt Q96RI1); test: qHTS assay to identify small molecule antagonists of the farnesoid-X-receptor (FXR) signaling pathway (AID 743217; active = well fitted inhibition curve with a large enough effect in the signal ratio in the repeat runs, not every such curve was filed as active; the % refers to the signal ratio; note: potency is the fitted concentration of half-maximal effect); settings: HEK293T FXR-UAS-bla, beta-lactamase ratio, CDCA-stimulated, 16 h; series mostly up to 62.6 µM
Method in brief: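 In this cell-based antagonist screen, inhibition of CDCA-driven (50 uM final) UAS-beta-lactamase expression in HEK 293T cells was measured by FRET fluorescence following 16 h compound exposure at 37 °C.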

[4] = target: Bile acid receptor (Homo sapiens) (UniProt Q96RI1); test: qHTS assay to identify small molecule agonists of the farnesoid-X-receptor (FXR) signaling pathway (AID 743220; active = well fitted activation curve with a large enough effect in the signal ratio in the repeat runs, not every such curve was filed as active; the % refers to the signal ratio; note: potency is the fitted concentration of half-maximal effect); settings: HEK293T FXR-UAS-bla, beta-lactamase FRET ratio, 16 h; series mostly up to 62.6 µM
Method in brief: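 Beta-lactamase reporter under UAS control in GeneBLAzer FXR HEK 293T cells (5000/well) measured with LiveBLAzer FRET substrate after 2 h at room temperature. Compound exposure lasted 16 h at 37C.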

[5] = qHTS assay to identify small molecule antagonists of the farnesoid-X-receptor (FXR) signaling pathway - cell viability counter screen (AID 743221; active = well fitted cell-killing curve with a large enough effect in the repeat runs, not every such curve was filed as active; note: nearly all actives have a fitted effect of over 50% in size; note: potency is the fitted concentration of half-maximal effect); settings: FXR-bla HEK293T viability, CellTiter-Glo luminescence, 16 h; series mostly up to 62.6 µM
Method in brief: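 FXR-UAS-bla HEK 293T cells were treated with test compounds plus chenodeoxycholic acid (50 uM final) for 16 h at 37 C. Cell viability in the same wells was then read as CellTiter-Glo luminescence after 30 min at room temperature.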

[6] = target: Vitamin D3 receptor (Homo sapiens) (UniProt P11473); test: qHTS assay to identify small molecule agonists of the vitamin D receptor (VDR) signaling pathway (AID 743222; calls by dose curve); settings: HEK293T VDR-UAS-bla, beta-lactamase FRET ratio, 16 h; series mostly up to 63.5 µM
Method in brief: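 VDR-bla cells were seeded, left 4 h, treated with compounds in DMSO for 16 h, incubated 2 h at RT with B/G FRET substrate, and read for fluorescence.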

[7] = target: Vitamin D3 receptor (Homo sapiens) (UniProt P11473); test: qHTS assay to identify small molecule antagonists of the vitamin D receptor (VDR) signaling pathway (AID 743223; active = well fitted inhibition curve with a large enough effect in the signal ratio in the repeat runs, not every such curve was filed as active; the % refers to the signal ratio); settings: VDR-UAS-bla HEK293T, beta-lactamase FRET ratio, 16 h; series mostly up to 61 µM
Method in brief: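 VDR-bla cells were plated, incubated 4 h at 37C, then given compound and 1alpha,25-dihydroxyvitamin D3 (3 nM final). After 16 h at 37C, LiveBLAzer B/G FRET substrate was added for 2 h at room temperature and fluorescence read.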

[8] = qHTS assay to identify small molecule agonists of the vitamin D receptor (VDR) signaling pathway - cell viability counter screen (AID 743224); settings: VDR-bla HEK293T viability, CellTiter-Glo luminescence, 16 h; series mostly up to 62.6 µM; note: nearly all actives have a fitted effect of over 50% in size; note: potency is the fitted concentration of half-maximal effect
Method in brief: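 Here cell health was gauged by luminescent ATP detection (CellTiter-Glo, 30 min RT) in VDR-bla cells that had been incubated with test compounds for 16 h at 37C and 5% CO2.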

[9] = target: Peroxisome proliferator-activated receptor delta (Homo sapiens) (UniProt Q03181); test: qHTS assay to identify small molecule agonists of the peroxisome proliferator-activated receptor delta (PPARd) signaling pathway (AID 743212; calls by dose curve); settings: HEK293H PPARd-UAS-bla, beta-lactamase FRET ratio, 17 h; series mostly up to 62.6 µM
Method in brief: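 HEK293H UAS-bla reporter cells, human PPARd system; compounds delivered in DMSO after 5 h plating, then at 37 C. Beta-lactamase FRET read, 2 h RT substrate step.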

[10] = qHTS assay to identify small molecule agonists of the farnesoid-X-receptor (FXR) signaling pathway - cell viability counter screen (AID 743218); settings: FXR-bla HEK293T viability, CellTiter-Glo luminescence, 16 h; series mostly up to 62.6 µM; note: nearly all actives have a fitted effect of over 45% in size; note: potency is the fitted concentration of half-maximal effect
Method in brief: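 After 16 h at 37 C with test compounds, FXR-bla HEK 293T cells were given LiveBLAzer B/G substrate for 2 h at RT and then CellTiter-Glo; luminescence was taken after 30 min.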
% is set by controls: 0 for no effect and ±100 for the full control effect.

Peroxisome proliferator-activated receptor delta (Homo sapiens), sequence (Q03181 whole entry, looked up): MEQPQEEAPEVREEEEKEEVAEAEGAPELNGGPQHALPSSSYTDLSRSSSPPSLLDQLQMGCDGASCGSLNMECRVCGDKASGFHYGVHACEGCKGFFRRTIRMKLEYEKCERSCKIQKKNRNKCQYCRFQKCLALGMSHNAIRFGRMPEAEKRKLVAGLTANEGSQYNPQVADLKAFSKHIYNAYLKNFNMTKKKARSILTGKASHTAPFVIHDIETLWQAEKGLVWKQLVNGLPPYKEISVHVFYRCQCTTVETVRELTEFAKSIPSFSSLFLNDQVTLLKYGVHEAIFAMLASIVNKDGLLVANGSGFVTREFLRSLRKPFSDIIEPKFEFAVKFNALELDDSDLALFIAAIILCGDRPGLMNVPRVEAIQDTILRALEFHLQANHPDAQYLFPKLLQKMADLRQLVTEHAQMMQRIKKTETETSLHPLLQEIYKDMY
Vitamin D3 receptor (Homo sapiens), sequence (P11473 whole entry, looked up): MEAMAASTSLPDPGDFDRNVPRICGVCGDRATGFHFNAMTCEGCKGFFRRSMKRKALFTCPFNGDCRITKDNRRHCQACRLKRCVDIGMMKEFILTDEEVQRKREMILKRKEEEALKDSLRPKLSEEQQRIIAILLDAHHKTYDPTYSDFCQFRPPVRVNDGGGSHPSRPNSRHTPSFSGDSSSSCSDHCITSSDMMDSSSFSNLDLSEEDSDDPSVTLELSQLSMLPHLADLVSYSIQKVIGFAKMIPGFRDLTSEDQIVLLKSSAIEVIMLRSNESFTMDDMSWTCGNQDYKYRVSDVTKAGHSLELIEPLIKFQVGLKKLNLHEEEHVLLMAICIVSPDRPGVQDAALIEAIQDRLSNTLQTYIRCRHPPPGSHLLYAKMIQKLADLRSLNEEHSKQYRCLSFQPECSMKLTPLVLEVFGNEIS
Bile acid receptor (Homo sapiens), sequence (Q96RI1 whole entry, looked up): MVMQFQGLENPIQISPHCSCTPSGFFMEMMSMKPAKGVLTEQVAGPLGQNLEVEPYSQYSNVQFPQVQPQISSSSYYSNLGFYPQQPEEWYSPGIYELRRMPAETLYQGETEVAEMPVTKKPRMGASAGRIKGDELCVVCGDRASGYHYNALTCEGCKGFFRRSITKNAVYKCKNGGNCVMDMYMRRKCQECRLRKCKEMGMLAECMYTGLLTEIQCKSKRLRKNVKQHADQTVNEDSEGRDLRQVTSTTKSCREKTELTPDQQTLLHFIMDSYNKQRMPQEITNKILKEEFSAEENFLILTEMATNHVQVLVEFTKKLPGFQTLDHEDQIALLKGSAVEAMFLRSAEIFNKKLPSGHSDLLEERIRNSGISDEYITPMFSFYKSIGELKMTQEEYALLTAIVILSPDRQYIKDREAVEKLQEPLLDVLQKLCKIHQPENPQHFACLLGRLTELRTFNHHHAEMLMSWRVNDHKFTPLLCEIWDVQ

CCCCCC/C=C\CCCCCCCC(=O)O
inactive: Potency [1] | Potency [2] | Potency [3] | Potency [4] | Potency [5] | Potency [6] | Potency [7] | Potency [8]

COc1c(C)c2c(c(O)c1C/C=C(\C)CCC(=O)OCCN1CCOCC1)C(=O)OC2
active: Potency [3] 1.5 µM
inactive: Potency [9] | Potency [4] | Potency [6]

O=c1c(O)c(-c2ccc(O)cc2O)oc2cc(O)cc(O)c12
inactive: Potency [9] | Potency [10] | Potency [4] | Potency [5]

CC(CCc1ccccc1)NCC(O)c1ccc(O)c(C(N)=O)c1 (configuration not stated)
inactive: Potency [9] | Potency [2] | Potency [10] | Potency [4] | Potency [5]

CC(CO)Oc1ccccc1 (configuration not stated)
inactive: Potency [9] | Potency [2] | Potency [3] | Potency [10] | Potency [4] | Potency [5] | Potency [6] | Potency [7] | Potency [8]

Cc1c(N)cccc1C(F)(F)F
inactive: Potency [9] | Potency [2] | Potency [10] | Potency [5] | Potency [6] | Potency [7] | Potency [8]

CCO[C@@H]1O[C@H](C(COCc2ccccc2)OCc2ccccc2)[C@H](OCc2ccccc2)[C@H]1O (some centres not stated)
inactive: Potency [1] | Potency [4]
active: Potency [10] 21.1 µM | Potency [5] 13.3 µM

CN(C)C(=O)COC(=O)Cc1ccc(OC(=O)c2ccc(N=C(N)N)cc2)cc1
inactive: Potency [1] | Potency [3] | Potency [4] | Potency [5] | Potency [8]

Cc1cc(C)c(/C=C2\C(=O)Nc3ccccc32)[nH]1
active: Potency [2] 15 µM
inactive: Potency [1] | Potency [10] | Potency [5] | Potency [8]

CCCCCCCCCCCCCC[N+](C)(C)C
active: Potency [1] 21.1 µM and 6.16 µM | Potency [10] 47.3 µM | Potency [5] 47.3 µM and 29.8 µM
inactive: Potency [4]

Fc1ccc(C(c2ccc(F)cc2)N2CCNCC2)cc1
inactive: Potency [4] | Potency [6]
active: Potency [1] 15 µM | Potency [3] 29.8 µM | Potency [10] 11.9 µM | Potency [5] 26.6 µM | Potency [8] 26.6 µM

Cc1c2ccccc2c(C)c2c1ccc1ccccc12
active: Potency [1] 21.9 µM | Potency [10] 21.9 µM | Potency [4] 48.5 µM | Potency [5] 43.6 µM

O=[N+]([O-])c1ccc(F)c(Cl)c1
inactive: Potency [1] | Potency [3] | Potency [10] | Potency [4] | Potency [5] | Potency [6] | Potency [7] | Potency [8]

O=C(O)c1cc(N=Nc2ccc([N+](=O)[O-])cc2)ccc1O
inactive: Potency [1] | Potency [2] | Potency [5] | Potency [8]
active: Potency [10] 30.3 µM

Cc1cc(=O)oc2cc(O)cc(O)c12
inactive: Potency [1] | Potency [3] | Potency [5] | Potency [8]

CN(C)c1ccc(C(=C2C=CC(=[N+](C)C)C=C2)c2ccc(N(C)C)cc2)cc1
active: Potency [1] 17.3 µM and 17.4 µM and 6.68 µM | Potency [3] 16.8 µM | Potency [5] 21.8 µM and 27.5 µM and 13.3 µM | Potency [8] 4.87 µM and 4.9 µM and 11.9 µM
inactive: Potency [4] | Potency [6]

Nc1nc(-c2ccccc2)cs1
inactive: Potency [1] | Potency [3] | Potency [4] | Potency [5] | Potency [6] | Potency [7] | Potency [8]

NC[C@H]1O[C@H](O[C@H]2[C@H](O[C@@H]3O[C@H](CO)[C@@H](O)[C@H]3O)C(O)[C@H](N)C[C@@H]2N)[C@H](N)[C@@H](O)[C@@H]1O (some centres not stated)
inactive: viability change, negative = cytotoxic [1] -6.55% [at 13.7 µM] | viability change, negative = cytotoxic [10] 5.37% [at 13.2 µM] | activity change, negative = cytotoxicity [5] 8.66% [at 13.2 µM]

O=C1CCc2ccc(OCCCCN3CCN(c4cccc(Cl)c4Cl)CC3)cc2N1
inactive: Potency [4]
active: Potency [1] 13.3 µM | Potency [10] 13.3 µM | Potency [5] 16.8 µM

O=C1NC(=O)[C@@H]2CC=CC[C@H]12
inactive: Potency [1] | Potency [3] | Potency [4] | Potency [5] | Potency [6] | Potency [7] | Potency [8]
active: Potency [10] 21.9 µM

O=C(Nc1ccc2c(O)c(N=Nc3ccc(N=Nc4ccc(S(=O)(=O)O)cc4)cc3)c(S(=O)(=O)O)cc2c1)c1ccccc1
inactive: Potency [1] | Potency [10] | Potency [5] | Potency [6] | Potency [7] | Potency [8]

OC[C@H]1O[C@H](O[C@H]2O[C@H](CO)[C@@H](O)[C@H](O)[C@H]2O)[C@H](O)[C@@H](O)[C@@H]1O
inactive: Potency [1] | Potency [3] | Potency [4] | Potency [5] | Potency [6] | Potency [8]

CCn1c2ccccc2c2cc([N+](=O)[O-])ccc21
inactive: Potency [1] | Potency [3] | Potency [10] | Potency [5] | Potency [8]

C=C(C)C(=O)OCCCCCCCCCC
inactive: Potency [3] | Potency [5] | Potency [7]
active: Potency [1] 39.2 µM | Potency [8] 44 µM

COc1ccc2cc1Oc1ccc(cc1)C[C@H]1c3c(cc4c(c3Oc3cc5c(cc3OC)CCN(C)[C@@H]5C2)OCO4)CCN1C
active: Potency [1] 13.3 µM | Potency [10] 18.8 µM | Potency [5] 29.8 µM
inactive: Potency [4] | Potency [6]

OC1CCCc2ccccc21 (configuration not stated)
inactive: Potency [1] | Potency [10] | Potency [5] | Potency [6] | Potency [7] | Potency [8]

Cc1ccc(C(C)C)cc2c(C)ccc1-2
inactive: Potency [1] | Potency [3] | Potency [10] | Potency [4] | Potency [5] | Potency [6] | Potency [7] | Potency [8]
